Measurements: PubChem BioAssay AID1159580 (chemical genetic matrix, 2015)
About 2,000 (36%) of roughly 5,500 compounds were called active. About 18% were inconclusive and are not listed. Rule as the data show it: active = normalized growth mostly below about 0.91 (no sharp cut-off); inconclusive = no clear call, values can overlap the other calls; inactive = mostly above about 0.92. Some of the results follow.

Experiment: chemical genetic growth profiling, strain panel (AID 1159580);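 also: tested at 20 µM; growth read once vehicle control cultures reached saturation at 30 °C; 1 = growth at the plate median or of vehicle wells; lower values mean less growth of the strain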
Details: growth OD

Measured: normalized growth

O=C1C[C@@H](c2ccc(O)cc2)Oc2cc(O)cc(O)c21
inactive: S. cerevisiae deletion strains, locus YJR075W, strain HOC1, active compounds read low 1.02 | S. cerevisiae deletion strains, locus YKL009W, strain mrt4, active compounds read low 1 | S. cerevisiae deletion strains, locus YKL068W, active compounds read low 0.998 | S. cerevisiae deletion strains, locus YKL085W, strain MDH1 (second series), active compounds read low 1 | S. cerevisiae deletion strains, locus YKL085W, strain MDH1, active compounds read low 1 | S. cerevisiae deletion strains, locus YKL160W, strain elf1, active compounds read low 0.985 | S. cerevisiae deletion strains, locus YKL190W, strain CNB1, active compounds read low 1.01 | S. cerevisiae deletion strains, locus YKR001C, strain vps1, active compounds read low 0.999 | S. cerevisiae deletion strains, locus YKR026C, strain gcn3, active compounds read low 0.962 | S. cerevisiae deletion strains, locus YKR091W, strain srl3, active compounds read low 0.973 | S. cerevisiae deletion strains, locus YLL001W, strain dnm1, active compounds read low 0.944 | S. cerevisiae deletion strains, locus YLL026W, active compounds read low 0.967 | S. cerevisiae deletion strains, locus YLL041C, strain sdh2, active compounds read low 0.977 | S. cerevisiae deletion strains, locus YLR027C, strain aat2, active compounds read low 0.982 | S. cerevisiae deletion strains, locus YLR039C, strain RIC1, active compounds read low 1 | S. cerevisiae deletion strains, locus YLR058C, strain SHM2, active compounds read low 1.01 | S. cerevisiae deletion strains, locus YLR102C, strain apc9, active compounds read low 1.02 | S. cerevisiae deletion strains, locus YLR113W, strain HOG1, active compounds read low 0.967 | S. cerevisiae deletion strains, locus YLR221C, strain rsa3, active compounds read low 0.975 | S. cerevisiae deletion strains, locus YLR258W, strain gsy2, active compounds read low 0.968 | S. cerevisiae deletion strains, locus YLR262C, strain YPT6 (second series), active compounds read low 0.962 | S. cerevisiae deletion strains, locus YLR262C, strain YPT6, active compounds read low 0.992 | S. cerevisiae deletion strains, locus YLR268W, strain sec22, active compounds read low 1.01 | S. cerevisiae deletion strains, locus YLR320W, strain mms22, active compounds read low 0.959 | S. cerevisiae deletion strains, locus YLR330W, strain CHS5, active compounds read low 1.02 | S. cerevisiae deletion strains, locus YLR342W, strain FKS1 (second series), active compounds read low 0.989 | S. cerevisiae deletion strains, locus YLR342W, strain FKS1, active compounds read low 0.963 | S. cerevisiae deletion strains, locus YLR357W, strain rsc2, active compounds read low 0.935 | S. cerevisiae deletion strains, locus YLR370C, strain arc18, active compounds read low 0.957 | S. cerevisiae deletion strains, locus YLR371W, strain rom2, active compounds read low 1.03 | S. cerevisiae deletion strains, locus YLR384C, strain iki3, active compounds read low 0.959 | S. cerevisiae deletion strains, locus YLR418C, strain cdc73, active compounds read low 1.03 | S. cerevisiae deletion strains, locus YML016C, strain PPZ1, active compounds read low 1.01 | S. cerevisiae deletion strains, locus YML032C, strain rad52, active compounds read low 1.01 | S. cerevisiae deletion strains, locus YML120C, strain ndi1, active compounds read low 0.957 | S. cerevisiae deletion strains, locus YML124C, strain tub3, active compounds read low 1.02 | S. cerevisiae deletion strains, locus YMR058W, strain fet3, active compounds read low 0.955 | S. cerevisiae deletion strains, locus YMR078C, strain ctf18, active compounds read low 1.02 | S. cerevisiae deletion strains, locus YMR125W, strain sto1, active compounds read low 0.938 | S. cerevisiae deletion strains, locus YMR129W, active compounds read low 0.966 | S. cerevisiae deletion strains, locus YMR205C, strain PFK2, active compounds read low 0.942 | S. cerevisiae deletion strains, locus YMR223W, strain ubp8, active compounds read low 1.01 | S. cerevisiae deletion strains, locus YMR231W, strain pep5, active compounds read low 0.976 | S. cerevisiae deletion strains, locus YMR263W, strain SAP30, active compounds read low 1.01 | S. cerevisiae deletion strains, locus YMR307W, strain GAS1, active compounds read low 0.994 | S. cerevisiae deletion strains, locus YNL067W, strain RPL9B, active compounds read low 1.01 | S. cerevisiae deletion strains, locus YNL071W, strain lat1, active compounds read low 0.967 | S. cerevisiae deletion strains, locus YNL128W, strain TEP1, active compounds read low 1.02 | S. cerevisiae deletion strains, locus YNL153C, strain GIM3, active compounds read low 1.01 | S. cerevisiae deletion strains, locus YNL183C, strain NPR1, active compounds read low 0.936 | S. cerevisiae deletion strains, locus YNL209W, strain ssb2, active compounds read low 0.966 | S. cerevisiae deletion strains, locus YNL233W, strain BNI4, active compounds read low 0.999 | S. cerevisiae deletion strains, locus YNL248C, strain rpa49, active compounds read low 0.969 | S. cerevisiae deletion strains, locus YNL250W, strain rad50, active compounds read low 1.01 | S. cerevisiae deletion strains, locus YNL271C, strain bni1, active compounds read low 1.01 | S. cerevisiae deletion strains, locus YNL298W, strain CLA4, active compounds read low 1.03 | S. cerevisiae deletion strains, locus YNL307C, strain MCK1, active compounds read low 1.01 | S. cerevisiae deletion strains, locus YNL322C, strain KRE1 (second series), active compounds read low 0.982 | S. cerevisiae deletion strains, locus YNL322C, strain KRE1, active compounds read low 1.01 | S. cerevisiae deletion strains, locus YNR049C, strain mso1, active compounds read low 0.959 | S. cerevisiae deletion strains, locus YNR052C, strain pop2, active compounds read low 1.01 | S. cerevisiae deletion strains, locus YOL006C, strain TOP1, active compounds read low 0.997 | S. cerevisiae deletion strains, locus YOL012C, strain htz1 0.851 | S. cerevisiae deletion strains, locus YOL147C, strain pex11, active compounds read low 1.02 | S. cerevisiae deletion strains, locus YOR001W, strain rrp6, active compounds read low 0.983 | S. cerevisiae deletion strains, locus YOR061W, strain CKA2, active compounds read low 1.02 | S. cerevisiae deletion strains, locus YOR069W, strain VPS5, active compounds read low 1.01 | S. cerevisiae deletion strains, locus YOR070C, strain gyp1, active compounds read low 0.964 | S. cerevisiae deletion strains, locus YOR080W, strain dia2, active compounds read low 0.976 | S. cerevisiae deletion strains, locus YOR083W, strain WHI5, active compounds read low 0.996 | S. cerevisiae deletion strains, locus YOR106W, strain vam3, active compounds read low 0.963 | S. cerevisiae deletion strains, locus YOR136W, strain idh2, active compounds read low 1.02 | S. cerevisiae deletion strains, locus YOR144C, strain elg1, active compounds read low 1.01 | S. cerevisiae deletion strains, locus YOR184W, strain ser1, active compounds read low 1 | S. cerevisiae deletion strains, locus YOR231W, strain MKK1, active compounds read low 0.95 | S. cerevisiae deletion strains, locus YOR265W, strain rbl2, active compounds read low 0.969 | S. cerevisiae deletion strains, locus YOR270C, strain vph1, active compounds read low 0.902 | S. cerevisiae deletion strains, locus YOR290C, strain snf2, active compounds read low 0.923 | S. cerevisiae deletion strains, locus YOR316C, strain cot1, active compounds read low 1.01 | S. cerevisiae deletion strains, locus YPL051W, strain arl3, active compounds read low 0.984 | S. cerevisiae deletion strains, locus YPL055C, strain LGE1, active compounds read low 1.02 | S. cerevisiae deletion strains, locus YPL078C, strain atp4, active compounds read low 0.971 | S. cerevisiae deletion strains, locus YPL106C, strain sse1, active compounds read low 0.957 | S. cerevisiae deletion strains, locus YPL240C, strain hsp82, active compounds read low 0.978 | S. cerevisiae deletion strains, locus YPL241C, strain CIN2, active compounds read low 1 | S. cerevisiae deletion strains, locus YPL256C, strain CLN2, active compounds read low 0.921 | S. cerevisiae deletion strains, locus YPR119W, strain clb2, active compounds read low 1.01 | S. cerevisiae deletion strains, locus YPR141C, strain kar3, active compounds read low 1.01 | S. cerevisiae deletion strains, locus YPR163C, strain tif3, active compounds read low 1 | S. cerevisiae deletion strains, locus YPR167C, strain met16, active compounds read low 1.01 | S. cerevisiae deletion strains, strain wtn01, active compounds read low 1.02 | S. cerevisiae strains, strain wild type, active compounds read low 1.01
